Test results as given in PubChem BioAssay (NCATS).
Records with an inconclusive call do not appear. Activity calls are given as the source filed them. The call rests on the fitted dose curve; in most records, active means well fitted curve in the direction sought with a large enough effect; inconclusive means small, poorly fitted or top-dose-only effect, or another doubt; inactive means no such curve, though single readings can be large; an effect the other way counts as inactive or inconclusive. Where a SMILES comes first, the peptide text is derived from it.

What was measured:
CRL-7250 = normal cell line; test: Cytotoxic Profiling of Annotated Libraries Using Quantitative High-Throughput Screening (AID 1296008); details: Five cell lines viability, CellTiter-Glo ATP luminescence, 48-72 h; max response: active compounds read low; further: nearly all actives have a fitted effect of over 60% in size; on max response: on the % scale 0 is the no-effect control and ±100 the full control effect
Procedure, shortened: (§1)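 Compounds were pin-transferred onto cells and incubated 48 or 72 hr at 37 degree Celsius, 95% humidity. CellTiter-Glo was added, plates sat 10 min at room temperature, then ATP-coupled luminescence was imaged as the viability read-out.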

HEK293 = test: as above; details: Five cell lines viability, CellTiter-Glo ATP luminescence, 48-72 h; max response: active compounds read low
Procedure, shortened: as §1

HaCat [1] = test: as above; details: Five cell lines viability, CellTiter-Glo ATP luminescence, 48-72 h; max response: active compounds read low
Procedure, shortened: as §1

KB-3-1 = test: as above; details: Five cell lines viability, CellTiter-Glo ATP luminescence, 48-72 h; max response: active compounds read low
Procedure, shortened: as §1

NIH3T3 = test: as above; details: Five cell lines viability, CellTiter-Glo ATP luminescence, 48-72 h; max response: active compounds read low
Procedure, shortened: as §1

HACAT [2] = test: qHTS assay to identify novel small-molecules to repurpose for Merkel cell carcinoma treatment (AID 1296009); details: MCC and control cell lines, CellTiter-Glo viability, 72 h; at 44.8 µM (top of the series) unless noted; further: nearly all actives have a fitted effect of over 60% in size
Procedure, shortened: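 Viability readout: ATP luminescence (CellTiter-Glo) after 72 hr drug exposure at 37 degree celsius. Dose-response format was 8 points for NPC and 11 points for MIPE; data normalized to in-plate controls.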

C33A = test: Primary qHTS to identify gynecologic anti-cancer compounds using libraries of approved drugs and bioactive compounds (AID 1345084); details: Gynecologic cancer cell panel viability, ATPlite luminescence, 48 h; series mostly up to 57.5 µM; further: on the % scale 0 is the no-effect control and ±100 the full control effect; nearly all actives have a fitted effect of over 55% in size
Procedure, shortened: (§2)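 Cells, 1,000 per well, were allowed to settle for 16 h at 37 C before compound addition. Five concentrations were tested for 48 h, and viability was read by ATPlite luminescence after 15 min at room temperature.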

CAOV3 = test: as above; details: Gynecologic cancer cell panel viability, ATPlite luminescence, 48 h; series mostly up to 57.5 µM
Procedure, shortened: as §2

CASKI = test: as above; details: Gynecologic cancer cell panel viability, ATPlite luminescence, 48 h; series mostly up to 57.5 µM
Procedure, shortened: as §2

Es-2 = test: as above; details: Gynecologic cancer cell panel viability, ATPlite luminescence, 48 h; series mostly up to 57.5 µM
Procedure, shortened: as §2

HeLa = test: as above; details: Gynecologic cancer cell panel viability, ATPlite luminescence, 48 h; series mostly up to 57.5 µM
Procedure, shortened: as §2

Hek293T = test: as above; details: Gynecologic cancer cell panel viability, ATPlite luminescence, 48 h, control line for the selectivity index; series mostly up to 57.5 µM
Procedure, shortened: as §2

JEG-3 = test: as above; details: Gynecologic cancer cell panel viability, ATPlite luminescence, 48 h; series mostly up to 57.5 µM
Procedure, shortened: as §2

OV90 = test: as above; details: Gynecologic cancer cell panel viability, ATPlite luminescence, 48 h; series mostly up to 57.5 µM
Procedure, shortened: as §2

PA-1 = test: as above; details: Gynecologic cancer cell panel viability, ATPlite luminescence, 48 h; series mostly up to 57.5 µM
Procedure, shortened: as §2

C[C@@H]1O[C@@H](O[C@H]2[C@H](O)[C@@H](O)[C@H](OC[C@H]3O[C@@H](OC(=O)[C@]45CCC(C)(C)C[C@H]4C4=CCC6[C@@]7(C)C[C@@H](O)[C@H](O)[C@@](C)(CO)C7[C@H](O)C[C@@]6(C)[C@]4(C)CC5)[C@H](O)[C@@H](O)[C@@H]3O)O[C@@H]2CO)[C@H](O)[C@H](O)[C@H]1O (stereo not given in full)
inactive: outcome (CRL-7250) | max response (HEK293) -10.1% | outcome (HaCat [1]) | outcome (KB-3-1) | max response (NIH3T3) -2.14% | outcome (HACAT [2]) inactive [at 9.27 µM] | activity change, negative = cytotoxicity (C33A) 15% [at 11.6 µM] | activity change, negative = cytotoxicity (CAOV3) -8.06% [at 11.6 µM] | activity change, negative = cytotoxicity (CASKI) -1.59% [at 11.6 µM] | activity change, negative = cytotoxicity (Es-2) -1.56% [at 11.6 µM] | activity change, negative = cytotoxicity (HeLa) 13.5% [at 11.6 µM] | activity change, negative = cytotoxicity (Hek293T) -2.97% [at 11.6 µM] | activity change, negative = cytotoxicity (JEG-3) -6.46% [at 11.6 µM] | activity change, negative = cytotoxicity (OV90) -3.81% [at 11.6 µM] | activity change, negative = cytotoxicity (PA-1) 2.94% [at 11.6 µM]

Cc1nc2ccccc2c(-c2ccc3c4c(ccnc24)CCO3)c1[C@H](OC(C)(C)C)C(=O)O
inactive: max response (CRL-7250) -8% | max response (HEK293) 4.74% | outcome (HaCat [1]) | max response (KB-3-1) -6.3% | max response (NIH3T3) -2.71% | outcome (HACAT [2]) | Potency (C33A) | Potency (CAOV3) | outcome (CASKI) | Potency (Es-2) | Potency (HeLa) | Potency (Hek293T) | Potency (JEG-3) | Potency (OV90) | Potency (PA-1)

CCC(C)/C=C(C)/C=C/C1=CC2=C(Cl)C(=O)C(C)(OC(C)=O)C(=O)C2=CN1CCCCC(N)C(=O)O (stereo not given)
inactive: max response (CRL-7250) -2.74% | max response (HEK293) 3.25% | outcome (HaCat [1]) | outcome (KB-3-1) | max response (NIH3T3) 3.52% | outcome (HACAT [2]) inactive [at 17.4 µM] | Potency (C33A) | Potency (CAOV3) | outcome (CASKI) | Potency (Es-2) | Potency (HeLa) | Potency (Hek293T) | Potency (JEG-3) | Potency (OV90) | Potency (PA-1)

CC(C)C1NC(=O)CNC(=O)C2CCCN2C(=O)C(Cc2c[nH]c3ccccc23)NC(=O)CNC(=O)C(Cc2ccc(O)cc2)NC(=O)CNC1=O (stereo not given) (cyclo(GVGYGWP); configuration not given here)
inactive: max response (CRL-7250) -2.61% | max response (HEK293) 3.25% | outcome (HaCat [1]) | outcome (KB-3-1) | max response (NIH3T3) -0.317% | outcome (HACAT [2]) inactive [at 17.4 µM] | Potency (C33A) | Potency (CAOV3) | outcome (CASKI) | Potency (Es-2) | Potency (HeLa) | Potency (Hek293T) | Potency (JEG-3) | Potency (OV90) | Potency (PA-1)

CCC(C)/C=C(C)/C=C/C1=CC2=C(Cl)C(=O)C(C)(OC(C)=O)C(=O)C2=CN1C(CC(=O)O)C(=O)O (stereo not given)
inactive: max response (CRL-7250) 4.26% | max response (HEK293) 4.62% | outcome (HaCat [1]) | max response (KB-3-1) 7.58% | max response (NIH3T3) -16.9% | outcome (HACAT [2]) inactive [at 17.4 µM] | Potency (C33A) | Potency (CAOV3) | outcome (CASKI) | Potency (Es-2) | Potency (HeLa) | Potency (Hek293T) | Potency (JEG-3) | Potency (OV90) | Potency (PA-1)

CC1CC(=O)[C@]2(O)C(C(=O)OCCc3ccc(O)cc3)=CO[C@@H](O[C@@H]3O[C@H](CO)[C@@H](O)[C@H](O)[C@H]3O)[C@H]12 (stereo not given in full)
inactive: max response (CRL-7250) -11.7% | max response (HEK293) -6.36% | outcome (HaCat [1]) | outcome (KB-3-1) | max response (NIH3T3) -59.3% | outcome (HACAT [2]) inactive [at 17.4 µM] | Potency (C33A) | Potency (CAOV3) | outcome (CASKI) | Potency (Es-2) | Potency (HeLa) | Potency (Hek293T) | Potency (JEG-3) | Potency (OV90) | Potency (PA-1)

O=C(Nc1ccn(Cc2c(F)cccc2C(F)(F)F)n1)c1c(F)cccc1F
inactive: max response (CRL-7250) -12.9% | max response (HEK293) 1.72% | outcome (HaCat [1]) | outcome (KB-3-1) | max response (NIH3T3) 2.19% | outcome (HACAT [2]) inactive [at 9.27 µM] | activity change, negative = cytotoxicity (C33A) 3.35% [at 11.6 µM] | activity change, negative = cytotoxicity (CAOV3) 17% [at 11.6 µM] | activity change, negative = cytotoxicity (CASKI) 7.64% [at 11.6 µM] | activity change, negative = cytotoxicity (Es-2) 0.101% [at 11.6 µM] | activity change, negative = cytotoxicity (HeLa) 13% [at 11.6 µM] | activity change, negative = cytotoxicity (Hek293T) -2.96% [at 11.6 µM] | activity change, negative = cytotoxicity (JEG-3) 9.68% [at 11.6 µM] | activity change, negative = cytotoxicity (OV90) 0.656% [at 11.6 µM] | activity change, negative = cytotoxicity (PA-1) 10.8% [at 11.6 µM]

CN1CCN(C2=Nc3ccccc3Nc3ccc(O)cc32)CC1
inactive: max response (CRL-7250) 2.24% | max response (HEK293) -1.86% | outcome (HaCat [1]) | outcome (KB-3-1) | max response (NIH3T3) 4.15% | outcome (HACAT [2]) | Potency (C33A) | Potency (CAOV3) | outcome (CASKI) | Potency (Es-2) | Potency (HeLa) | Potency (Hek293T) | Potency (JEG-3) | Potency (OV90) | Potency (PA-1)

CCC[C@H](N[C@@H](C)C(=O)N1[C@H](C(=O)O)C[C@@H]2CCCC[C@@H]21)C(=O)O
inactive: max response (CRL-7250) -2.24% | max response (HEK293) 3.79% | outcome (HaCat [1]) | max response (KB-3-1) -5.15% | max response (NIH3T3) -10.2% | outcome (HACAT [2]) | Potency (C33A) | Potency (CAOV3) | outcome (CASKI) | Potency (Es-2) | Potency (HeLa) | Potency (Hek293T) | Potency (JEG-3) | Potency (OV90) | Potency (PA-1)

C/C=C(/C)C(=O)O[C@H]1C[C@]2(C)O[C@@H]2[C@@H](OC(C)=O)[C@@]2(C)CC[C@@](O)(C(C)C)[C@H]12
inactive: outcome (CRL-7250) | max response (HEK293) -3.47% | outcome (HaCat [1]) | max response (KB-3-1) -1.06% | max response (NIH3T3) -1.87% | outcome (HACAT [2]) | Potency (C33A) | Potency (CAOV3) | outcome (CASKI) | Potency (Es-2) | Potency (HeLa) | Potency (Hek293T) | Potency (JEG-3) | Potency (OV90) | Potency (PA-1)

CC(O)C/C=C/C=C/C(=O)OC1C=C2COC(=O)C2(O)C2(C)CCCC(C)(C)C12 (stereo not given)
inactive: outcome (CRL-7250) | max response (HEK293) -13.6% | outcome (HaCat [1]) | max response (KB-3-1) 5.12% | max response (NIH3T3) -2.82% | outcome (HACAT [2]) | Potency (C33A) | Potency (CAOV3) | outcome (CASKI) | Potency (Es-2) | Potency (HeLa) | Potency (Hek293T) | Potency (JEG-3) | Potency (OV90) | Potency (PA-1)
